High-throughput results from PubChem BioAssay.
This is a sample that favours compounds with a hit; in the whole collection about 5.5% have one here.
ELG1 repair inh: qHTS screen for small molecules that inhibit ELG1-dependent DNA repair in human embryonic kidney (HEK293T) cells expressing luciferase-tagged ELG1; HEK293T ELG1-luciferase reporter, luminescence, 16 h; DNA damage induced by 5-fluorouridine; Potency, µM (doses to about 46.1 µM), usual class: inhibitors; 330,000 tested, 2.3% active; AID 504467, 2011; note: nearly all actives have a fitted effect of over 55% in size
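5-Fluorouridine DNA damage + compound/DMSO, 2,000 cells/well, 16 h, 37 °C/5% CO2. ONE-Glo, 30 min RT, luminescence. Readout = decrease in reporter signal.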
Giardia kill: Small Molecules that selectively kill Giardia lamblia: qHTS; Giardia lamblia trophozoite viability; activity change, % at 7.66 µM, hits read low; 340,000 tested, 0.15% active; in the data active = activity change below about -80%; inconclusive = between about -30% and that limit;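 note: parasites exposed to compound for two days anaerobically before the ATP read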
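Viability, read as ATP luminescence: trophozoites at 100 cells/well, compound added, 48 hrs anaerobic at 37 deg C, then 15-30 min room-temperature development before reading.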
Sfp PPTase inh: qHTS Assay for Inhibitors of Bacillus subtilis Sfp phosphopantetheinyl transferase (PPTase). 4'-phosphopantetheinyl transferase ffp (Bacillus subtilis), Q9F4F7. Biochemical Sfp PPTase activity, qHTS. Potency, µM, hits mostly inhibitors. 310,000 tested, 3.5% active;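 note: the enzyme is Sfp with the accession as filed and its product quenches rhodamine fluorescence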
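After 15 min at room temperature with compound, 15 nM Sfp received 5 uM rhodamine-CoA plus 12.5 uM BHQ-2-ybbR (50 mM Hepes pH 7.6, 10 mM MgCl2). Rate came from the fluorescence difference over 30 min, ex 525/em 598 nm.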
Coupling enz: qHTS Assay for Inhibitors of Fructose-1,6-bisphosphate Aldolase from Giardia Lamblia: Coupling assay counterscreen | AID 2472, 2010 | coupling enzyme system counterscreen, AmpLite Red fluorescence | 290,000 tested, 0.67% active | activity change, negative = inhibition, % at 58.2 µM, hits read low; in the data active = activity change below about -30%
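Activity here indicates interference with the coupling reaction, not aldolase inhibition. Compounds at 57.5 uM final met coupling enzymes for 10 min at RT; substrate and AmpLite Red detection followed, with a 525/598 nm fluorescence read after 20 min.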
Hits are given with their value; . = inactive; ? = inconclusive; / = no result given; ! = not confirmed by another sample. Unless noted, calls come from the whole dose curve; as a rule, active = well fitted curve in the direction sought with a large enough effect; inconclusive = small, poorly fitted or top-dose-only effect, or another doubt; inactive = no such curve, though single readings can be large; an effect the other way counts as inactive or inconclusive.

SMILES	ELG1 repair inh	Giardia kill	Sfp PPTase inh	Coupling enz
Nc1c2c(nc3ccc(Br)cc13)N(Cc1ccccc1)CC2	.	.	?	.
Cc1ccc(-c2csc3nc(C)n(-n4cccc4)c(=O)c23)o1	.	.	56µM	.
Cc1ccc(C)c(NNC(N)=S)c1	.	.	50.1µM	.
CC1CN(C2=NC(=O)/C(=C3/C(=O)N(Cc4ccc(F)cc4)c4ccccc43)S2)CC(C)O1 (stereo not given)	12µM	.	40µM	.
CC(C)c1nnc(NC(=O)CC(C)c2ccccc2)s1 (stereo not given)	.	.	.	.
O=c1oc2ccccc2nc1/C=C(\O)c1ccc(Br)cc1	?	.	56µM	.
O=C(NCC(c1cccs1)N1CCOCC1)c1cn(-c2ccccc2)nc1-c1ccccc1 (stereo not given)	?	.	/	/
O=C(NCc1ccco1)C(c1ccccc1)N(Cc1cccnc1)C(=O)Cn1nnc2ccccc21 (stereo not given)	.	.	.	.
CN(C)S(=O)(=O)N1CCC(Oc2cccc(C(=O)NC3CCCCCC3)c2)CC1	16µM	.	.	/
COC(=O)CCC(=O)OC1(C)C(=O)C2=CN(CCN3CCOCC3)C(c3ccc(OC)cc3)=CC2=C(Br)C1=O (stereo not given)	.	/	.	-37!
c1cncc(CNc2nc(-c3ccoc3)nc3ccccc23)c1	/	/	40µM	.
COc1ccc(-n2ncc3c2CC(C)(C)CC3NC(=O)c2c(C)cc(=O)oc2C)cc1 (stereo not given)	.	.	.	.
O=C(Nc1ccncc1)c1ccc(-c2ccccc2)cc1	1.83µM	.	.	.
CCOc1c(C)cnc2c1c(=O)n(CC(=O)NCC1CCCO1)c(=O)n2C (stereo not given)	.	.	/	/
COc1cc(C=O)ccc1O	/	/	.	.
COc1cc(NC(=S)Nc2cccc(Cl)c2Cl)c(OC)cc1Cl	.	.	50µM	.
CCOC(=O)C1CCN(CC(O)COc2ccc(S(=O)(=O)N3CCCC3)cc2[N+](=O)[O-])CC1 (stereo not given)	.	.	/	/
CCNc1ncc2nc(-c3cccs3)c(=O)n(CCC#N)c2n1	/	/	.	.
CCOC(CN1CCN(CC(C)C(=O)c2ccccc2)CC1)c1ccccc1 (stereo not given)	/	/	.	/
C=CCn1c(SCC(=O)Nc2sc(C)c(C)c2C(=O)OCC)nnc1-c1sc(N)nc1C	5.8µM	.	.	.
COc1ccc(C(=O)/C=C/c2ccc(OC)c(O)c2)c(F)c1	?	.	50µM	.
C/C(=N\NC(=S)NC1CCCCC1)c1ccc(O)cc1	?	.	79.4µM	.
Cc1nnc(N2C(=O)C(O)=C(C(=O)c3ccco3)C2c2cccc3ccccc23)s1 (stereo not given)	.	.	?	.
Cc1ccc2c(c1)c(C1=NC(=S)NC1=O)c(O)n2C	.	.	40µM	.
CCC1CSC(Nc2ccc(C(=O)/C=C/c3ccc(OC)c(OC)c3)cc2)=N1 (stereo not given)	21µM	.	.	.
SMILES	ELG1 repair inh	Giardia kill	Sfp PPTase inh	Coupling enz
COc1cccc(NC(=O)CN(C)C(C)C(=O)NC(C)c2ccc(Cl)cc2Cl)c1 (stereo not given)	.	.	/	/
Cc1sc2nc(CSc3ccc([N+](=O)[O-])cc3)[nH]c(=O)c2c1C	.	/	50µM	.
Cc1cc(Br)ccc1OCCCCN1CCCCC1	.	.	44.7µM	.
CCOc1ccc(NC(=O)CN(C)C(=O)c2ccccc2OCc2cccc(C)c2)cc1OCC	10µM	.	/	/
O=S(=O)(c1cccs1)N1CCN(CCOc2ccc(Cl)cc2)CC1	.	.	/	/
CC1(C)CCC2=C(O1)c1ccccc1C(=O)C2=O	/	/	63µM!	-56
CC(C)=CCC1=C(O)[C@](O)(CC=C(C)C)C(=O)C(C(=O)CC(C)C)=C1O	/	/	.	.
CC(C)(C)C(=O)NC(Nc1cccc2cccnc12)C(Cl)(Cl)Cl (stereo not given)	.	.	.	-66.3
CC[C@@H](C)[C@H](NC(=O)OC(C)(C)C)c1nnc(S(=O)(=O)Cc2cc(C)ccc2C)o1	.	.	?	.
Nc1ccc(-c2nc3ccccc3o2)cc1	?	.	.	.
S=C(c1ccc(-c2ccccc2Cl)o1)N1CCOCC1	?	.	14µM	.
COC(=O)Cn1cc(S(=O)(=O)NCc2ccc(C)cc2)c2cc([N+](=O)[O-])ccc21	.	.	.	.
COc1ccc(-c2csc(NC(=O)c3cc(C)oc3C)n2)cc1OC	18.3µM	.	.	.
C/C(=N/Nc1ccc(C(=O)c2c(C)cc3ccccn23)cc1[N+](=O)[O-])c1ccc(O)cc1	/	.	/	/
CC(=O)Nc1cccc(NC(=O)CSc2ccc(-c3ccco3)nn2)c1	.	.	32µM	/
COc1ccc(CNn2c(-c3cccs3)nc3ccccc3c2=O)cc1OC	8.2µM	.	.	.
O=C(CCCN1C(=O)/C(=C\c2ccco2)SC1=S)Nc1ccc(O)cc1C(=O)O	.	.	50µM	/
CC1CN(C(=O)c2cc(S(=O)(=O)N3CCCCC3)ccc2Cl)CC(C)O1 (stereo not given)	.	.	/	/
C=CCn1cnc2c(c1=O)c1nc3ccccc3nc1n2/N=C/c1cccc(OC)c1OC	3.3µM	.	.	.
O=C1N=C2SCCN2C(=O)C1Cc1ccc(Cl)cc1 (stereo not given)	/	/	.	/
Cc1[nH][nH]c(=O)c1C(c1ccc(Br)cc1)c1c(C)[nH][nH]c1=O	.	.	.	.
Nc1ccc(N)c(C(=O)O)c1	/	.	?	-34
O=C(O)/C=C\C(=O)Nc1cccc(NC(=O)c2ccccc2)c1	.	.	.	.
CCOC(=O)N1CCC(NC(=O)C2CCN(C(=O)c3cc4sccc4n3CC)CC2)CC1	23.1µM	.	.	.
CC(=O)C(C(C)=O)C1(O)C(=O)c2ccccc2C1=O	.	.	.	-30.5
SMILES	ELG1 repair inh	Giardia kill	Sfp PPTase inh	Coupling enz
COc1c(O)c(=O)n2c3ccccc3c3ccnc1c32	.	.	/	/
Cc1ccc(C2=CC(C)(c3ccc(C)cc3)Nc3nc(C(F)(F)F)nn32)cc1 (stereo not given)	?	.	.	.
Cc1cc(S(=O)(=O)n2ccnc2)c(Cl)cc1Cl	.	.	.	.
COc1ccc(Cl)cc1CN1CCN(c2nc(C)cc(C)c2C#N)CC1	.	.	.	.
CSc1nsc(SC)c1C(=O)NC(=O)Nc1cccnc1	.	.	.	.
COc1ccc(NC(=O)c2ccc(Cl)nc2)cc1S(=O)(=O)N1CCCCC1	23.1µM	.	.	.
Cc1ccc(SCC(=O)Nc2ccc3c(c2)C(=O)N(C)C3=O)cc1	.	.	.	.
CCc1noc(C)c1C(=O)Nc1nc(-c2ccccc2)c(C(C)=O)s1	?	.	/	/
COc1cc(OC)c2cc(C(=O)N[C@H](C(=O)N3CCC[C@H]3C(=O)O)C(C)C)n(C)c2c1	.	.	.	.
c1cn2cc(CN3CCOCC3)nc2s1	.	.	.	.
